An excerpt weighted towards active compounds, which were near 12% of everything screened.
Sfp PPTase inh: inhibitors of Bacillus subtilis Sfp phosphopantetheinyl transferase | Potency, µM, for inactives: largest response in the series, negative = inhibition, hits mostly inhibitors | AID 1490 | 310,000 compounds, 3.5% hits | Q9F4F7 | Biochemical Sfp PPTase activity, qHTS;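 also: the enzyme is Sfp with the accession as filed and its product quenches rhodamine fluorescence; 0% = enzyme reaction without inhibitor and -100% = no enzyme wells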
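Fluorescence-quenching assay with 15 nM Sfp, 5 uM rhodamine-CoA and 12.5 uM BHQ-2-labelled ybbR peptide in pH 7.6 Hepes/MgCl2 buffer. Enzyme was pre-incubated with compound for 15 min at room temperature. Rate was taken from the 30-min fluorescence change (525/598 nm).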
JMJD2A Tudor inh: blocks the human JMJD2A Tudor domain; O75164; AlphaScreen JMJD2A-Tudor / H3K4me3 peptide binding; Potency, µM (titrated, usually from 114 µM), for inactives: at the top dose activity change, negative = inhibition, hits mostly inhibitors; 390,000 compounds, 4.4% hits; AID 504339; also: % is scaled to controls: 0 for no effect and ±100 for the full control effect; nearly all actives have a fitted effect of over 50% in size
BAZ2B block: blocks human BAZ2B. 360,000 compounds, 4.4% hits. Q9UIF8. AlphaScreen BAZ2B-H3K14Ac peptide displacement. AID 504333. Potency, µM (series often up to 114 µM), for inactives: at the top dose activity change, negative = inhibition, actives largely listed as inhibitors; also: % is scaled to controls: 0 for no effect and ±100 for the full control effect; nearly all actives have a fitted effect of over 60% in size
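Compounds, titrated to a top concentration of 110 uM, were incubated 30 min at room temperature with preformed BAZ2B/acetyl-K14 H3 peptide complex (50 nM each). Proximity signal was measured by AlphaScreen after 20 min with beads.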
L3MBTL1 block: blocks human L3MBTL1 | Q9Y468 | Potency, µM (highest dose often 57.1 µM), without a hit: top-dose activity, negative = inhibition, usual class: inhibitors | AlphaScreen L3MBTL1–H3K9me1 peptide binding | 230,000 compounds, 0.66% hits | AID 485360; also: % is scaled to controls: 0 for no effect and ±100 for the full control effect; nearly all actives have a fitted effect of over 60% in size
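First, the protein-peptide complex forms for 30 min at room temperature (L3MBTL1 50 nM, biotinylated H3K9me1 peptide 75 nM). Next, compounds are pin-transferred and incubated 30 min. Finally, AlphaScreen beads are added and read after 30 min.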
G9a block: inhibitors of human histone lysine methyltransferase G9a; Q96KQ7; G9a H3K9 monomethylation, AlphaScreen, 2 h; Potency, µM (top dose mostly 102 µM), inactives show at the highest dose activity, negative = inhibition, actives largely listed as inhibitors; 350,000 compounds, 8.8% hits; also: % is scaled to controls: 0 for no effect and ±100 for the full control effect; nearly all actives have a fitted effect of over 75% in size
Target sequence (Q96KQ7 913-1193 limits assumed): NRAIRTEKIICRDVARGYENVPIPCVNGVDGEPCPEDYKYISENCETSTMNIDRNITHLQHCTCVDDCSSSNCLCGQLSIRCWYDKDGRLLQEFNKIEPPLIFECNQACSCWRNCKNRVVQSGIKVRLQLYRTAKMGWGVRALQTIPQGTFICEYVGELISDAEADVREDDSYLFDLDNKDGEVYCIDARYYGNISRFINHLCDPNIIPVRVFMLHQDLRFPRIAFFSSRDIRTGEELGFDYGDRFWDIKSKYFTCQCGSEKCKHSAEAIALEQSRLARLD
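G9a (20 nM) was preincubated 15 min with compound, then reacted 2 h at room temperature with 500 nM biotin-H3K9 peptide and 20 µM SAM. Monomethyl-H3K9 detected by AlphaScreen using anti-H3K9me1 antibody.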
HP1b binding inh: HP1-beta chromodomain-methylated histone interaction inhibition | 390,000 compounds, 0.56% hits | AlphaScreen HP1-beta / biotin-H3K9me3 peptide binding | AID 540317 | Potency, µM (top dose mostly 114 µM), for inactives: at the top dose activity change, negative = inhibition, actives largely listed as inhibitors | P83916; also: nearly all actives have a fitted effect of over 70% in size
Target sequence (P83916 whole entry, looked up): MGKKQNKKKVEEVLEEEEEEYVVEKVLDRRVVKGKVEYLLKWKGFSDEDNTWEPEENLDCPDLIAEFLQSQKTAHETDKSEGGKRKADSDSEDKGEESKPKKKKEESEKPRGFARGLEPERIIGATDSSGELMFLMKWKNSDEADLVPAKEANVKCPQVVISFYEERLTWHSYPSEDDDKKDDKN
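Compound inhibition of the preformed complex between 50 nM HP1-beta and 50 nM biotinylated H3K9me3 peptide was read by AlphaScreen. Buffer was PBS pH 7.4 with 0.01% Tween-20. Incubations ran 30 min at room temperature, with 10 ug/mL donor/acceptor beads.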
* = called active by the depositor; ? = inconclusive; / = not tested or not shown; ! = not active in a repeat; [ ] = dose if it differs, or a comment. Calls follow the shape of the dose curve; as a rule, active = well fitted curve in the direction sought with a large enough effect; inconclusive = small, poorly fitted or top-dose-only effect, or another doubt; inactive = no such curve, though single readings can be large; an effect the other way counts as inactive or inconclusive. Potency is read from the fitted curve at half-maximal effect.

SMILES	Sfp PPTase inh	JMJD2A Tudor inh	BAZ2B block	L3MBTL1 block	G9a block	HP1b binding inh
C/C=C\c1ccc(OC)cc1	26%	/	/	/	31%[59 µM]	/
CN(C)c1ccc(CNC(=O)CCc2ccc(S(=O)(=O)N3CCCCCC3)cc2)cc1	/	50µM*	45µM*	-23%	28µM*	-22%
COc1ccc(CNC(=O)CCC2N=C3c4ccccc4N=C(SCc4cccc(F)c4)N3C2=O)cc1 (configuration not stated)	/	-28%	6%	/	-4%[59 µM]	73%
O=[N+]([O-])c1cc(C(F)(F)F)ccc1NCCc1c[nH]c2ccc(O)cc12	11%	22µM*	40µM*	-23%	?	?
O=C(CCC(=O)c1cccs1)Nc1ncccc1O	/	?	56µM*	?	?	17%
O=C(Nc1cccc(Cl)c1)c1ccc2nc(Cc3ccccc3)oc2c1	/	-7%	5%	/	10%[59 µM]	37%[57 µM]
O=C1c2ccccc2-c2onc3c(Oc4ccccc4)cc(O)c1c23	-12%	/	35µM*	/	?	/
CC(=O)NC1C(=O)N(CCN2CCOCC2)c2ccc(C)cc21 (configuration not stated)	79µM*	7.1µM*	5µM*	/	20µM*	?
CC(=O)N1CCCc2cc(S(=O)(=O)N(C)CC(=O)Nc3ccc(C)cc3C)ccc21	/	-16%	2%	/	11%[59 µM]	18%[57 µM]
CCn1c(O)c(N=NC(=O)CNc2cccc(C)c2)c2ccccc21	-5%	?	?	?	-7%[59 µM]	-7%
Cc1cccc(C)c1Nc1c(-c2ccccc2F)nc2cccc(C)n12	/	50µM*	?	/	18µM*	?
O=S(=O)(c1ccc(-c2n[nH]c(=S)o2)cc1)N1CCCC1	-20%	-11%	-15%	/	35µM*	3%
O=[S+]([O-])(c1ccc(-c2ccccc2)cc1)N1CCN([S+](=O)([O-])c2ccc3c(c2)OCCO3)CC1	/	-14%	/	/	/	/
COc1ccc(CN2CCCC(C(=O)N3CCCCC3)C2)cc1OC (configuration not stated)	-1%	20µM*	71µM*	/	2.8µM*	9%
COc1cccc(CN2CCN(Cc3cc(OC)c(OC)cc3[N+](=O)[O-])CC2)c1	56µM*	0.79µM*	?	-10%	7.9µM*	-52%
CCOC(=O)c1c(S(=O)(=O)N2CCCC(C(=O)N3CCN(c4cc(C)ccc4C)CC3)C2)c(C)n(C)c1C (configuration not stated)	/	?	-18%	/	-7%[59 µM]	-6%
COc1cc(S(=O)(=O)N2CCCCCC2)ccc1-n1cnnn1	45µM*	-27%	?	/	?	17%
O=C(CNc1ccccc1Cl)c1ccc(Br)cc1	?	-10%	3%	1%	79µM*	45%
C=CCn1c(SCC(=O)N2CCOCC2)nc2scc(-c3ccco3)c2c1=O	2.8µM*	28µM*	?	?	?	-23%
c1ccc(Nc2cccc(Nc3ccccc3)c2)cc1	13%	32µM*	13µM*	-11%	16µM*	40µM*
C/C(=N\NS(=O)(=O)c1ccc(C)c([N+](=O)[O-])c1)c1ccc2c(c1)OCO2	-14%	-20%	-27%	/	45µM*	26%
COC(=O)C1=C(C)NC(=O)/C1=C\c1cc(C)n(-c2c(C)cccc2C)c1C	-26%	32µM*	32µM*	/	10µM*	?
O=C(COc1ccccc1)Nc1nnc(-c2ccco2)o1	-18%	14µM*	18µM*	?	?	15%
COc1ccc(-c2nc(CS(=O)CC(=O)NCCC3=CCCCC3)c(C)o2)cc1 (configuration not stated)	?	-19%	-2%	-5%	79µM*	57%
COC(=O)C1=C(C(=O)OC)[C@@H]2N(C)c3ccc(OC)cc3[C@@]23C[C@@H](C(=O)OC)N(S(=O)(=O)c2ccc4c(c2)OCCN4C)C3=N1	2%	/	/	/	/	/
COc1ccccc1N=c1sc2ccccc2n1C	56µM*	15%	-4%	/	-1%[59 µM]	53%

Screening data as filed in PubChem BioAssay.
